GRK2 inh – inhibitors of human GRK2 displacing RNA aptamer. P25098. bead flow cytometry, FAM-aptamer displacement from GRK2. inhibition of aptamer binding, % at 10 µM. 0.59% of 330,000 active. AID 488847;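 active = inhibition of aptamer binding above 40%, roughly 3 SD of noise, on plates passing a quality check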;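 note: median bead fluorescence of bound FAM aptamer so fluorescent compounds give negative values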
Rtt109 Vps75 – blocks Candida albicans Rtt109/Vps75 acetyltransferase activity | Q5AAJ8 | purified Rtt109/Vps75, ThioGlo CoA-SH fluorescence, 4 h | AID 540336 | 0.16% of 330,000 active | inhibition, % at 34.9 µM;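 active = inhibition of at least 50% in every replicate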
Rce1 inh – blocks yeast Ras-converting enzyme; yeast membranes, quenched prenylated peptide cleavage fluorescence; calls only; AID 2563; 0.27% of 290,000 active; Q03530;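 active = fall in fluorescence gain of 50% or more versus controls, with final raw signal at or below 3038400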;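 note: plate controls were neutral control wells for no effect and wells lacking membranes for full effect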
Target sequence (Q03530 whole entry, looked up): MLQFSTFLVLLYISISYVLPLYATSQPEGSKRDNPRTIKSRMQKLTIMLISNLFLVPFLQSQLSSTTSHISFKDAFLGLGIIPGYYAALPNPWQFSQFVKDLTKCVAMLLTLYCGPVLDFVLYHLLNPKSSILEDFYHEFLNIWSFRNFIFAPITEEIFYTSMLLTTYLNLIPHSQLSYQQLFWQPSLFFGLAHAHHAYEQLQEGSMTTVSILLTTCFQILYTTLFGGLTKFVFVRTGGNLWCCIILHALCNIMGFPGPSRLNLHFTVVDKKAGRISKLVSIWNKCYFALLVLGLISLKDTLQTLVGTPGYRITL
Efflux pump inh – inhibitors of Candida antifungal efflux pumps expressed in yeast | S. cerevisiae Candida pump triplex, Nile Red efflux | inhibition, % at 10 µM | 0.44% of 330,000 active;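 active = plate passing quality check with inhibition over a set limit, or well fluorescence over plate mean plus 4 SD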;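 note: Nile Red retained in pooled yeast measured as flow cytometry median fluorescence; 0% = buffer negative control and 100% = Enniatin B positive control; higher means more Nile Red kept so more efflux inhibition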
ALR inh – human ALR oxidase inhibition via reduced H2O2 | AID 485317 | P55789 | 3.8% of 290,000 active | inhibition, % (no concentration beside the values) | purified ALR, DTT oxidation, H2O2 HRP-luminol luminescence;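 active = mean replicate inhibition above about 79%, with every replicate also reaching it, limit read from the data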
Target sequence (P55789 whole entry, looked up): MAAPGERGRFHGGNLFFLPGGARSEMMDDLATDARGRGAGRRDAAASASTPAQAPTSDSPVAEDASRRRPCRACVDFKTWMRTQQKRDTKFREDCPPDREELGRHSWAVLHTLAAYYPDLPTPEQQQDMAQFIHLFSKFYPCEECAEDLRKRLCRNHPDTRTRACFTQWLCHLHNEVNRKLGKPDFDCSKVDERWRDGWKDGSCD
HDAC3 inh – blocks human histone deacetylase 3; O15379; recombinant HDAC3, fluorogenic peptide/trypsin coupled, fluorescence; inhibition, % at 8.3 µM; 0.15% of 320,000 active; AID 2718; in the data active = inhibition above about 26%, passing the limit was not always enough
GRK2 CP1 – human GRK2 inhibition confirmation, cherry pick 1 | bead-bound GRK2, FAM-aptamer displacement, flow cytometry | shares compounds with GRK2 inh | aptamer displacement, % at 10 µM | 4% of 2,000 active;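 active = aptamer displacement above 40%, near three times the noise of non-fluorescent compounds, on plates passing quality checks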;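 note: negative values mostly reflect intrinsic compound fluorescence rather than true enhancement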
Aptamer quench – fluorescent aptamer quenching in GRK2 counter-screen dose response | 110 tested, under 10 active | fluorescence change (kMESF span), kMESF (concentration not given with the values) | shares compounds with GRK2 inh | Fluorescent RNA aptamer beads, flow cytometry; active compounds read high;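 active = compounds whose bead fluorescence drops by more than 37 kMESF across the dose range, marking them as dye quenchers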
Aptamer quench SP – aptamer fluorescence quenching in GRK2 counter-screen; shares compounds with GRK2 inh; Carboxyfluorescein RNA aptamer on beads, flow cytometry quenching; active compounds read low; fluorescence response (% of DMSO), % at 10 µM; 2,000 tested, under 10 active;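 active = compounds that quench the bead-bound fluorescent RNA probe, cutting fluorescence to under half of the solvent control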;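 note: counterscreen run without GRK2 so only probe quenching by compound is measured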
GRK2 CP2 – human GRK2 inhibition confirmation, cherry pick 2; shares compounds with GRK2 inh; bead-bound GRK2, FAM-aptamer displacement, flow cytometry; inhibition of aptamer binding, % at 10 µM; 360 tested, under 10 active; AID 504782;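 active = inhibition of aptamer binding above 40%, about triple the noise seen with nonglowing compounds, on plates passing quality control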;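 note: negative values mostly come from compounds that fluoresce themselves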
FAM quench CP2 – counter-screen for GRK2 binding hits: quenchers of fluorescent RNA aptamer; shares compounds with GRK2 inh; carboxyfluorescein RNA aptamer beads, flow cytometry quenching; active compounds read low; fluorescence response vs DMSO, % at 10 µM; 360 tested, under 10 active; AID 588494;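 active = response vs DMSO under 50%, meaning signal dropped by over half, treated as fluorescence quencher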;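 note: labelled aptamer on streptavidin beads without GRK2 as a quench counter-screen; 100% = bead fluorescence of DMSO wells and lower means quenching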
Starred values were filed as active, the others as inactive; i = inactive; / = no result given. This is a sample that favours compounds with a hit; in the whole collection about 4.5% have one here.

SMILES | GRK2 inh | Rtt109 Vps75 | Rce1 inh | Efflux pump inh | ALR inh | HDAC3 inh | GRK2 CP1 | Aptamer quench SP | others
Cc1ccccc1-c1nc(CS(=O)(=O)CC(=O)NCCCN2CCCC2)c(C)o1 | 0.0 | 21.3 | i | 0.0 | -22.1 | -4.4 | / | /
O=[N+]([O-])c1ccccc1/C=C/C=N/n1c(-c2cc(-c3ccccc3)n[nH]2)n[nH]c1=S | 69.0* | -6.8 | i | 0.1 | / | 0.7 | 11.3 | 99.1
COc1ccc(Cl)cc1NC(=O)CN1CCN(Cc2ccccc2)CC1 | / | 3.3 | i | -0.1 | -6.7 | 5.7 | / | /
Nc1ccc(O)c2c1C(=O)c1ccccc1C2=O | 41.0* | -5.4 | i | -0.1 | -11.7 | -6.4 | 0.8 | 93.5
Cc1nn(-c2ccccc2)c2c1C(=O)N(Cc1ccccc1)C(=O)C(C)(C)C2 | 44.0* | 16.0 | i | 0.1 | -2.1 | -0.7 | -0.8 | 95.0
O=C(CNS(=O)(=O)c1ccc(Cl)c(C(F)(F)F)c1)NC1CCCCCC1 | 43.0* | -1.5 | / | -0.2 | / | 10.3 | / | / | GRK2 CP2=12.7;FAM quench CP2=100.0
N/C(=N\NC(=O)c1ccccc1Cl)c1cc2ccccc2oc1=O | 0.0 | -6.0 | i | 0.1 | 16.8 | 6.6 | / | /
O=C(Cn1nnc(-c2ccccc2)n1)NCC(=O)Nc1ccc(F)c(F)c1F | 0.0 | 4.4 | / | 0.1 | / | 2.8 | 0.3 | 96.6
Cc1ccc(S(=O)(=O)N2CCN(S(=O)(=O)N3CCC(C)CC3)CC2)c(C)c1 | 3.0 | -32.3 | / | 0.1 | 1.6 | -1.1 | / | /
Cc1cccc(/N=C/c2c(O)[nH]c3ccccc23)n1 | 0.0 | / | / | 0.0 | 41.8 | 5.4 | / | /
COc1cc(CNCc2cccs2)ccc1OCc1ccccc1 | 30.0 | 3.1 | i | -0.1 | -2.5 | -4.4 | -2.0 | 103.2
CCOC(=O)Cn1cnc2c(nnn2-c2ccc(F)cc2)c1=O | 5.0 | -22.1 | i | -0.1 | -23.6 | 4.5 | / | /
COc1ccc(C2CC(C)=C(C#N)S(=O)(=O)C2C#N)cc1 (centres undefined) | 0.0 | 0.7 | i | 0.0 | 34.2 | 2.7 | / | /
CCC(C)(C)NC(=O)c1ccc2c(c1)S(=O)(=O)c1ccccc1C2=O | 54.0* | 7.9 | i | -0.2 | -6.6 | 0.6 | -0.8 | 98.8
O=S1(=O)CC(NCc2ccccc2)C(Nc2ccccc2)C1 (centres undefined) | 2.0 | -6.4 | i | 0.0 | 34.9 | -0.9 | / | /
COc1ccc(-n2nc(C(=O)NCc3cc(OC)ccc3OC)c3c4ccccc4n(C)c3c2=O)cc1 | 77.0* | -8.5 | i | 0.3 | -1.3 | -1.6 | -2.0 | 101.5
CC(=O)Nc1ccc(N2CCN(c3ccc(F)cc3)CC2)cc1 | 11.0 | -5.5 | i | -0.3 | / | 1.8 | -0.7 | 102.8
CC1CCCC(NC(=O)COC(=O)c2cc(S(=O)(=O)N3CCOCC3)ccc2F)C1C (centres undefined) | 60.0* | 15.9 | / | -0.1 | -3.3 | -6.8 | 0.8 | 101.5
O=S(=O)(c1cccc(C(F)(F)F)c1)N1CCN(S(=O)(=O)c2ccc3c(c2)OCCO3)CC1 | 0.0 | 2.9 | / | -0.3 | -7.3 | 2.0 | / | /
COCCCN(C(=O)Cc1ccc(S(=O)(=O)N2CCOCC2)s1)c1c(N)n(Cc2ccccc2)c(=O)[nH]c1=O | / | -5.4 | / | / | / | / | / | /
O=C(CSc1nnc(NC(=O)Cc2ccccc2)s1)NCc1ccco1 | 60.0* | 7.9 | i | 0.1 | -7.0 | -2.7 | -0.6 | 92.4

Source: PubChem BioAssay
